From PubChem BioAssay (EPA / NIEHS)
Records with an inconclusive call do not appear. Active and inactive are the calls of the source. Rule for the calls, unless noted: active = hit-call score of the fitted dose curve at least 0.9, where 1 is the maximum; inactive = score below 0.9.

Legend:
[1] = ATG_TAL_CIS: Attagene CIS-FACTORIAL HepG2 Assay for human TAL Basal Promoter (AID 2282966); settings: HepG2 Attagene cis-factorial TAL promoter reporter; actives raise or lower the signal;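 note: background control endpoint measuring basal TAL promoter reporter mRNA not a specific factor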
Method in brief: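 Transiently transfected HepG2 (cis-regulated reporter units), 24 h treatment, mRNA read by fluorescent CE after RT-PCR; bidirectional fit, DMSO baseline.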

[2] = ATG_TGFb_CIS: Attagene CIS-FACTORIAL HepG2 Assay for human Transforming Growth Factor (TGF) (AID 2282967); settings: HepG2 Attagene CIS TGFb reporter, mRNA transcription; actives raise or lower the signal
Method in brief: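 Readout: fluorescently labeled reporter cDNA fragments resolved by capillary electrophoresis after RT-PCR. Transfected HepG2 cells dosed for 24 h; endogenous TF activity at TGFB1-linked cis element; gain or loss fitted relative to DMSO.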

[3] = ATG_VDRE_CIS: Attagene CIS-FACTORIAL HepG2 Assay for human Vitamin D Receptor Element (VDRE) (AID 2282968); settings: HepG2 VDRE cis-reporter transcription, actives raise or lower the signal
Method in brief: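 Readout is VDRE-driven reporter mRNA reflecting endogenous factor activity in human HepG2 cells, sampled 24 h post-dose. Quantification used labelled RT-PCR products separated by capillary electrophoresis; bidirectional analysis relative to DMSO.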

[4] = target: Estrogen receptor (Homo sapiens) (UniProt P03372); assay: ATG_ERa_TRANS: Attagene TRANS-FACTORIAL HepG2 Assay for human Estrogen Receptor alpha (ERa) (AID 2282970; active = hit-call score of the fitted dose curve at least 0.9, where 1 is the maximum); settings: HepG2 Attagene TRANS ERa GAL4 reporter, mRNA
Method in brief: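 One of 30 multiplexed endpoints from a HepG2 TRANS system, this one reports ERa-Gal4-driven reporter mRNA. Transcripts were quantified 24 hours post-dosing by fluorescent RT-PCR and capillary electrophoresis, with activity scored as induction over DMSO.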

[5] = target: X-box-binding protein 1 (Homo sapiens) (UniProt P17861); assay: ATG_Xbp1_CIS: Attagene CIS-FACTORIAL HepG2 Assay for human X-box Binding Protein 1 (XBP1) (AID 2282972); settings: HepG2 XBP1 cis-element reporter, Attagene multiplex; actives raise or lower the signal
Method in brief: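 Read-out: fluorescent reporter mRNA fragments resolved by capillary electrophoresis after RT-PCR. Human HepG2 liver cells carried transfected cis-promoter reporter units and were exposed to chemicals for 24 hours. Gain or loss of signal fitted relative to DMSO baseline.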

[6] = target: Glucocorticoid receptor (Homo sapiens) (UniProt P04150); assay: ATG_GR_TRANS: Attagene TRANS-FACTORIAL HepG2 Assay for human Glucocorticoid Receptor (GR) (AID 2282978; active = hit-call score of the fitted dose curve at least 0.9, where 1 is the maximum;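 note: activators score as hits since higher reporter transcript over DMSO is fitted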); settings: HepG2 Attagene TRANS GR reporter, mRNA transcription
Method in brief: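 Multiplexed TRANS reporter system, HepG2; 24 h exposure; RNA → oligo(dT) RT → reporter-specific PCR → 6-FAM primer extension → HpaI cut → CE fluorescence. Gain-of-signal vs DMSO.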

[7] = target: Oxysterols receptor LXR-alpha (Homo sapiens) (UniProt Q13133); assay: ATG_LXRa_TRANS: Attagene TRANS-FACTORIAL HepG2 Assay for human Liver X Receptor alpha (LXRa) (AID 2282980; active = hit-call score of the fitted dose curve at least 0.9, where 1 is the maximum); settings: HepG2 Attagene TRANS reporter, LXRa transactivation
Method in brief: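 HepG2 cells were transiently transfected with multiplexed reporter units driven by chimeric LXRa–GAL4 fusion proteins, then dosed for 24 h. Reporter mRNA was quantified by RT-PCR, fluorescent labelling and capillary electrophoresis; gain of signal fitted against DMSO baseline.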

[8] = ATG_M_06_TRANS: Attagene TRANS-FACTORIAL HepG2 Assay for M06 Transcription Factor (Internal Marker) (AID 2282983; active = hit-call score of the fitted dose curve at least 0.9, where 1 is the maximum;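 note: reporter transcript level by RT-PCR then capillary electrophoresis fluorescence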); settings: HepG2 Attagene TRANS M06 internal marker reporter
Method in brief: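 In this multiplexed HepG2 system, compounds are incubated 24 h with cells carrying GAL4-UAS reporter units. Reporter RNA is amplified and resolved by capillary electrophoresis, and induction is scored against DMSO.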

[9] = ATG_M_32_TRANS: Attagene TRANS-FACTORIAL HepG2 Assay for M32 Transcription Factor (Internal Marker) (AID 2282984; active = hit-call score of the fitted dose curve at least 0.9, where 1 is the maximum;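 note: transcript level of a background control reporter unit measured by RT-PCR and capillary electrophoresis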); settings: HepG2 Attagene TRANS M32 internal marker reporter
Method in brief: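 Internal background reporter in transfected HepG2: after 24 h chemical exposure, RNA reverse-transcribed, reporter cDNA amplified, fluorescently labelled and HpaI-cut, then sized by capillary electrophoresis. Gain of signal fitted against DMSO control.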

[10] = target: Nuclear respiratory factor 1 (Homo sapiens) (UniProt Q16656); assay: ATG_NRF1_CIS: Attagene CIS-FACTORIAL HepG2 Assay for human Nuclear Respiratory Factor 1 (NRF1) Orphan Gene (AID 2282987); settings: HepG2 NRF1 cis-element reporter, Attagene multiplex; actives raise or lower the signal
Method in brief: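 Human hepatoma HepG2 cells carrying transfected promoter-regulated reporter units were incubated with test chemicals for 24 h. Reporter transcripts were measured by RT-PCR plus capillary electrophoresis, and endpoints derived by bidirectional fitting with DMSO as baseline.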

[11] = target: Nuclear receptor subfamily 4 group A member 2 (Homo sapiens) (UniProt P43354); assay: ATG_NURR1_TRANS: Attagene TRANS-FACTORIAL HepG2 Assay for human Nuclear Receptor Related Protein 1 (NURR1) (AID 2282985; active = hit-call score of the fitted dose curve at least 0.9, where 1 is the maximum); settings: HepG2 Attagene TRANS reporter, mRNA readout
Method in brief: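 Reporter transcript induction, measured by RT-PCR with fluorescent labelling, HpaI digestion and capillary electrophoresis, after 24 hr dosing of human HepG2 cells transiently expressing an exogenous NR-Gal4 fusion with GAL4-UAS-driven reporters; DMSO as baseline.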

[12] = ATG_GAL4_TRANS: Attagene TRANS-FACTORIAL HepG2 Assay for GAL4 (Internal Marker) (AID 2282976; active = hit-call score of the fitted dose curve at least 0.9, where 1 is the maximum); settings: HepG2 Attagene TRANS GAL4 internal marker reporter
Method in brief: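 HepG2 cells transiently transfected with multiplexed GAL4-UAS reporter constructs were dosed for 24 h. Reporter mRNA was measured by RT-PCR, 6-FAM primer extension, HpaI digestion and capillary electrophoresis, and gain of signal was fitted relative to DMSO.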

[13] = target: Oxysterols receptor LXR-beta (Homo sapiens) (UniProt P55055); assay: ATG_LXRb_TRANS: Attagene TRANS-FACTORIAL HepG2 Assay for human Liver X Receptor beta (LXRb) (AID 2282981; active = hit-call score of the fitted dose curve at least 0.9, where 1 is the maximum); settings: HepG2 Attagene TRANS GAL4-LXRb reporter, mRNA
Method in brief: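 After 24 h chemical treatment of transfected HepG2 cells carrying exogenous NR-Gal4 chimeras, reporter mRNA was quantified by fluorescent RT-PCR and capillary electrophoresis; activity taken as increase over DMSO controls.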

[14] = target: Steroid hormone receptor ERR1 (Homo sapiens) (UniProt P11474); assay: ATG_ERRa_TRANS: Attagene TRANS-FACTORIAL HepG2 Assay for human Estrogen-Related Receptor alpha (ERRa) (AID 2282971; active = hit-call score of the fitted dose curve at least 0.9, where 1 is the maximum); settings: HepG2 Attagene TRANS reporter, ERRa transactivation
Method in brief: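 HepG2 cells transiently transfected with multiplexed GAL4-UAS reporter units reading chimeric ERRa-Gal4 activity; 24 h compound exposure. Reporter mRNA measured by RT-PCR, 6-FAM labelling, HpaI digest and capillary electrophoresis; gain of signal fitted versus DMSO baseline.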

[15] = target: Transcriptional activator Myb (Homo sapiens) (UniProt P10242); assay: ATG_Myb_CIS: Attagene CIS-FACTORIAL HepG2 Assay for human Myeloblastosis (Myb) Proto-Oncogene Transcription Factor (AID 2282986); settings: HepG2 Attagene CIS-FACTORIAL Myb reporter transcription; actives raise or lower the signal
Method in brief: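 Endogenous transcription factor activity at a Myb-responsive cis element is reported in human liver HepG2 cells after 24 h chemical treatment. Reporter mRNA is detected by RT-PCR and capillary electrophoresis fluorescence, with DMSO as baseline.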

[16] = target: Hepatocyte nuclear factor 4-alpha (Homo sapiens) (UniProt P41235); assay: ATG_HNF4a_TRANS: Attagene TRANS-FACTORIAL HepG2 Assay for human Hepatocyte Nuclear Factor 4 alpha (HNF4a) (AID 2282982; active = hit-call score of the fitted dose curve at least 0.9, where 1 is the maximum); settings: HepG2 HNF4a transactivation reporter, mRNA readout
Method in brief: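 Activity of an exogenous HNF4a–Gal4 fusion scored as induced GAL4-UAS reporter transcripts after 24 h chemical exposure of transfected human HepG2 cells. Read-out via RT-PCR with 6-FAM labelling and capillary electrophoresis; rise over DMSO baseline.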

[17] = ATG_M_19_TRANS: Attagene TRANS-FACTORIAL HepG2 Assay for M19 Transcription Factor (Internal Marker) (AID 2282974; active = hit-call score of the fitted dose curve at least 0.9, where 1 is the maximum); settings: HepG2 Attagene TRANS-FACTORIAL M19 internal marker reporter
Method in brief: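 After transfection of HepG2 with GAL4-UAS-driven reporter constructs, cells are dosed for 24 h. Total RNA is reverse-transcribed, reporter sequences PCR-amplified and labelled, then HpaI-digested and sized by capillary electrophoresis.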

[18] = target: Estrogen-related receptor gamma (Homo sapiens) (UniProt P62508); assay: ATG_ERRg_TRANS: Attagene TRANS-FACTORIAL HepG2 Assay for human Estrogen-Related Receptor gamma (ERRg) (AID 2282977; active = hit-call score of the fitted dose curve at least 0.9, where 1 is the maximum;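 note: hits increase reporter signal over DMSO so potencies reflect activators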); settings: HepG2 Attagene TRANS reporter, ERRg transactivation
Method in brief: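 Induction of reporter transcripts through a chimeric NR-Gal4 protein is quantified in transfected human HepG2 liver cells after 24 h chemical exposure, using RT-PCR with capillary electrophoresis detection and DMSO as baseline.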

[19] = target: Bile acid receptor (Homo sapiens) (UniProt Q96RI1); assay: ATG_FXR_TRANS: Attagene TRANS-FACTORIAL HepG2 Assay for Farnesoid X Receptor (FXR) (AID 2282979; active = hit-call score of the fitted dose curve at least 0.9, where 1 is the maximum;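 note: hits raise reporter mRNA above DMSO so AC50 marks FXR activation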); settings: HepG2 Attagene TRANS FXR-GAL4 reporter transcription
Method in brief: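 HepG2 cells transiently transfected with reporter constructs in which a chimeric FXR-GAL4 protein drives a GAL4-UAS reporter; 24 h compound exposure. Reporter mRNA measured by RT-PCR, FAM labelling, HpaI digestion and capillary electrophoresis; gain-of-signal versus DMSO.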

X-box-binding protein 1 (Homo sapiens), sequence (P17861 whole entry, looked up, the tested form may be a part): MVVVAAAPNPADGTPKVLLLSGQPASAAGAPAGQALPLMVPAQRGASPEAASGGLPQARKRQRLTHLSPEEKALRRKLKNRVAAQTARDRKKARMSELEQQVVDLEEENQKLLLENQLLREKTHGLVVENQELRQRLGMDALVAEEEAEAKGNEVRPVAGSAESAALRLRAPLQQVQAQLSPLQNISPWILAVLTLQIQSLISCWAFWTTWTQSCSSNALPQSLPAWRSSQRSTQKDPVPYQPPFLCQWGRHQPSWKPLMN
Nuclear receptor subfamily 4 group A member 2 (Homo sapiens), sequence (P43354 whole entry, looked up, the tested form may be a part): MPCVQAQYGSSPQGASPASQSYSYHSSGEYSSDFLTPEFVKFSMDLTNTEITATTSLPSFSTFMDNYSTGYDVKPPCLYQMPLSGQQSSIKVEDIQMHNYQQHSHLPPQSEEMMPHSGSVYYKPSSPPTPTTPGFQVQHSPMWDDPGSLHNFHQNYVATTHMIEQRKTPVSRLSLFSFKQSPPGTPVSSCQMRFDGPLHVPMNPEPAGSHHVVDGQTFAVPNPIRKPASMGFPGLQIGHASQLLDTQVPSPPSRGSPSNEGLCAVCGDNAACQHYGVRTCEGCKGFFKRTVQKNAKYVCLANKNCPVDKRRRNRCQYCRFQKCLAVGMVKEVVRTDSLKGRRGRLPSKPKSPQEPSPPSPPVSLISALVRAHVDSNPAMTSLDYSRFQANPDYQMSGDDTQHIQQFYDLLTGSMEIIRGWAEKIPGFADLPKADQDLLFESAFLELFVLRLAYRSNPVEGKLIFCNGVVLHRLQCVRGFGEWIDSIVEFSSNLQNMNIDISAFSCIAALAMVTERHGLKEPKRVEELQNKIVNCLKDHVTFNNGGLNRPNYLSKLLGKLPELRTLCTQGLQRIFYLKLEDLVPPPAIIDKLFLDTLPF
Oxysterols receptor LXR-alpha (Homo sapiens), sequence (Q13133 whole entry, looked up, the tested form may be a part): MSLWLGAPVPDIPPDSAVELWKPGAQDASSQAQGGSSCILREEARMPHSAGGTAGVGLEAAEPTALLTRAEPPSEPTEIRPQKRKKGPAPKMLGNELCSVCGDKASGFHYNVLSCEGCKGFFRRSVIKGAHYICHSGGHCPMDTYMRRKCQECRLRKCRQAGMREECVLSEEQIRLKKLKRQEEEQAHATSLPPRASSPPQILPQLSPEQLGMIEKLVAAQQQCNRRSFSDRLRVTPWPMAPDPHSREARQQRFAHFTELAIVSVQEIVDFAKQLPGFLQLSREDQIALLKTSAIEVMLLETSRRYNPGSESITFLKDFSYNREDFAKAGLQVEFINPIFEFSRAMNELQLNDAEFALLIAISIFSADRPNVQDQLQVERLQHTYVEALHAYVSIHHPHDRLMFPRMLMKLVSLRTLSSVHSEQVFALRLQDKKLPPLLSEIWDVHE
Estrogen receptor (Homo sapiens), sequence (P03372 whole entry, looked up, the tested form may be a part): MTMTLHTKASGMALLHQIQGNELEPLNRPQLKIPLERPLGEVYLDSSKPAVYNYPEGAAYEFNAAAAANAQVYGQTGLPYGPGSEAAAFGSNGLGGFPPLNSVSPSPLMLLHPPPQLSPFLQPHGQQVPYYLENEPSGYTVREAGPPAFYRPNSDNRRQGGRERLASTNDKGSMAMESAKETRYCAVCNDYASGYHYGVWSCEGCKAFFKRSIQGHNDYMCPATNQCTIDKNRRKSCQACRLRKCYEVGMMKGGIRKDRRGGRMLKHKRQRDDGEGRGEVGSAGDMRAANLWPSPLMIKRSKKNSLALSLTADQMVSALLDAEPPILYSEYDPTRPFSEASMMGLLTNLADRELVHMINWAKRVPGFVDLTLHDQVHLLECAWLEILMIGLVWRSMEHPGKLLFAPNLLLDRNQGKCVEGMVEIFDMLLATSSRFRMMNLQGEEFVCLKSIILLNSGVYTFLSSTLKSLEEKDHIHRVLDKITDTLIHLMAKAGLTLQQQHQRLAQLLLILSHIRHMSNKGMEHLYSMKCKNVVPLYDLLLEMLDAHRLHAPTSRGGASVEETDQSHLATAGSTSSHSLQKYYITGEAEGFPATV
Oxysterols receptor LXR-beta (Homo sapiens), sequence (P55055 whole entry, looked up, the tested form may be a part): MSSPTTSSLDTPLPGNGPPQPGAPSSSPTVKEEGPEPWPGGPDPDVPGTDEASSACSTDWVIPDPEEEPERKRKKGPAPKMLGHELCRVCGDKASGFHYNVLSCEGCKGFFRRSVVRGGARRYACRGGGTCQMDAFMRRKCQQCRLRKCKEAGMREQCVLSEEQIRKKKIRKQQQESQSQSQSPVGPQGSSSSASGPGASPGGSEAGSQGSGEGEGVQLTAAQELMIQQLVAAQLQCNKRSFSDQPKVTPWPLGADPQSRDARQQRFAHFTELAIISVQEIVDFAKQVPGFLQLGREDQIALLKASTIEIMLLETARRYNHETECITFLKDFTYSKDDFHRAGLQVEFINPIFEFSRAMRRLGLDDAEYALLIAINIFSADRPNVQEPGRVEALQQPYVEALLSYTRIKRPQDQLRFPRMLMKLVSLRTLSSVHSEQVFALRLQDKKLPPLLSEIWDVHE
Steroid hormone receptor ERR1 (Homo sapiens), sequence (P11474 whole entry, looked up, the tested form may be a part): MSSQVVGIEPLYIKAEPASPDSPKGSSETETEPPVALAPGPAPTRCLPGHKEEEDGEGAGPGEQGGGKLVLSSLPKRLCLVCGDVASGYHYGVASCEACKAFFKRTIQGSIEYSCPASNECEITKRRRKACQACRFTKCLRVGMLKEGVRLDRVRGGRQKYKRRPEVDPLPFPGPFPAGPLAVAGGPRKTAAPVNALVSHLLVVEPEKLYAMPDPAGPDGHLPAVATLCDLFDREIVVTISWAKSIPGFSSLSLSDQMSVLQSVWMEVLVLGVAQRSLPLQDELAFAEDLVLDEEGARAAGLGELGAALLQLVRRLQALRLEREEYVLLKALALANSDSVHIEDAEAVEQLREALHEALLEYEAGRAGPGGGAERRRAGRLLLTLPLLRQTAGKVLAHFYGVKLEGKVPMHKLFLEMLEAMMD
Transcriptional activator Myb (Homo sapiens), sequence (P10242 whole entry, looked up): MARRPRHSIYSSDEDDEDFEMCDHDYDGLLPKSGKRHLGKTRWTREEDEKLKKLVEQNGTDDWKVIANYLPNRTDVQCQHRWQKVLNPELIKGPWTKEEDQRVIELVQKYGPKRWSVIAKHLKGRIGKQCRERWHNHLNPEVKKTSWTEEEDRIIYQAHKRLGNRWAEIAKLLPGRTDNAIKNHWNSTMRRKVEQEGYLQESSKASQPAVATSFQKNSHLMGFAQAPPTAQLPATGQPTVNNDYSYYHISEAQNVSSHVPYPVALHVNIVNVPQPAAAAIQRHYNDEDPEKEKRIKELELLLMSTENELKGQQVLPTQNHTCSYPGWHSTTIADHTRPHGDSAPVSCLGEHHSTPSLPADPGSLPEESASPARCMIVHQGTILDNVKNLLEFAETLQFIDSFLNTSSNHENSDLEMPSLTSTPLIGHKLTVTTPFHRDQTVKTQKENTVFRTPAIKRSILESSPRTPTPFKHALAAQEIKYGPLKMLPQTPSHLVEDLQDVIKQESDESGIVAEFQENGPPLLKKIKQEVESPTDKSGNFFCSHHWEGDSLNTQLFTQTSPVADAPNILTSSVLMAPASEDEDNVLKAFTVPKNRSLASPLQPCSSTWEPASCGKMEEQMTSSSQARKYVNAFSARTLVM
Glucocorticoid receptor (Homo sapiens), sequence (P04150 whole entry, looked up): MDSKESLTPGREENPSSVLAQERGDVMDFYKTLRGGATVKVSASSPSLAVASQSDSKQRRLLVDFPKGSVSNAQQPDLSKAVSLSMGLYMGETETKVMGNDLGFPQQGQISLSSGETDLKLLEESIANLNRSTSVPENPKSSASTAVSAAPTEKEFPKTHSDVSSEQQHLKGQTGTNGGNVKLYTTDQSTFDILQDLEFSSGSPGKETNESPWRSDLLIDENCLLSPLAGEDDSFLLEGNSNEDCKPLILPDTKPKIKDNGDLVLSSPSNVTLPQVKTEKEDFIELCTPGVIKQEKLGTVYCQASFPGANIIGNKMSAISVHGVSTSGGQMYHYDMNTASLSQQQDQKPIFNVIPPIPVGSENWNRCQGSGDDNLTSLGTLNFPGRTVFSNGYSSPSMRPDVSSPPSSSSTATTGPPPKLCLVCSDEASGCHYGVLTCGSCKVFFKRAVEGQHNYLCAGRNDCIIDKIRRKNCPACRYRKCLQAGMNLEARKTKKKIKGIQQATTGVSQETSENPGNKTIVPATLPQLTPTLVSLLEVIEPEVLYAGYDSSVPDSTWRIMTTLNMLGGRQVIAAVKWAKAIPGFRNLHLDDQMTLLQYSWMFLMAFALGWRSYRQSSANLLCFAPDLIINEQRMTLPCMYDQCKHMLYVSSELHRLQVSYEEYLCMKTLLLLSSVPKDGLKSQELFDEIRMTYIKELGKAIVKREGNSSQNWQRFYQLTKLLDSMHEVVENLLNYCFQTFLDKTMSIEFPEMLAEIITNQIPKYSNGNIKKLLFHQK
Nuclear respiratory factor 1 (Homo sapiens), sequence (Q16656 whole entry, looked up): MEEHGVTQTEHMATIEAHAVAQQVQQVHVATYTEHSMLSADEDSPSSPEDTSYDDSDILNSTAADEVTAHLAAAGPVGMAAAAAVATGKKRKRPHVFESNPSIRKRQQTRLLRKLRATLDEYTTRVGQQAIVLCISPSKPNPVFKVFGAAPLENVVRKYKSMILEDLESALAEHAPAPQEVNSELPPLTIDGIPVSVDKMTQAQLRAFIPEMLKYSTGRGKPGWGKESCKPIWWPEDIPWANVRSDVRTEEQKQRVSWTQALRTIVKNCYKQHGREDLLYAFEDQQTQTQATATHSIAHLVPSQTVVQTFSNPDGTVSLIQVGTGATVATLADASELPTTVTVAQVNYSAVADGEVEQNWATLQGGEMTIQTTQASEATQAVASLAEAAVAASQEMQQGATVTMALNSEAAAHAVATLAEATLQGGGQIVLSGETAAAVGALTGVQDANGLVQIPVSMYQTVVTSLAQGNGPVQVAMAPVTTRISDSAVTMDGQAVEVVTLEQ

In the case of `CCN(CC)c1ccc(C(=O)c2ccccc2C(=O)O)c(O)c1`, the outcome [1] is reported as “inactive”, the outcome [2] is reported as “inactive” and the AC50 [3] is reported as 1.7 µM (active). The outcome [4] was “inactive”, the outcome [5] was “inactive” and the outcome [6] was “inactive”. For the same compound, the outcome [7] was “inactive”, the outcome [8] was “inactive” and the outcome [9] was “inactive”. The outcome [10] was “inactive”.
For `C=CC(C)(CCC=C(C)C)OC(=O)C(C)C` (configuration not stated), the outcome [1] was “inactive”, the outcome [2] was “inactive” and the outcome [3] was “inactive”. For the same compound, the AC50 [4] was 38 µM (active), the outcome [5] was “inactive” and the outcome [6] was “inactive”. For the same compound, the outcome [7] was “inactive”, the outcome [8] was “inactive” and the outcome [11] was “inactive”. The outcome [10] was “inactive”.
With `CC1=CC[C@H]2C[C@@H]1C2(C)C` the outcome [1] was “inactive”, the outcome [2] was “inactive” and the outcome [3] was “inactive”. The outcome [4] was “inactive”, the outcome [5] was “inactive” and the outcome [12] was “inactive”. The outcome [13] was “inactive”, the outcome [9] was “inactive” and the outcome [11] was “inactive”. The outcome [10] was “inactive”.
With `CC1(C)[C@H]2CC[C@]1(C)C(=O)C2` the outcome [1] was “inactive”, the outcome [2] was “inactive” and the outcome [3] was “inactive”. The outcome [14] was “inactive”, the outcome [5] was “inactive” and the outcome [12] was “inactive”. For the same compound, the outcome [6] was “inactive”, the outcome [7] was “inactive” and the outcome [8] was “inactive”. The outcome [9] was “inactive”, the outcome [15] was “inactive” and the outcome [10] was “inactive”.
For `Cc1cc(O)c(Cl)c(C)c1Cl`, the outcome [1] was “inactive”, the outcome [2] was “inactive” and the outcome [3] was “inactive”. For the same compound, the AC50 [4] was 26.8 µM (active), the outcome [5] was “inactive” and the outcome [13] was “inactive”. For the same compound, the outcome [16] was “inactive”, the outcome [8] was “inactive” and the outcome [15] was “inactive”. For the same compound, the outcome [10] was “inactive”.
For `CCO[Si](C)(OCC)OCC`, the outcome [1] was “inactive”, the outcome [2] was “inactive” and the outcome [3] was “inactive”. The outcome [4] was “inactive”, the outcome [5] was “inactive” and the outcome [8] was “inactive”. For the same compound, the outcome [15] was “inactive” and the outcome [10] was “inactive”.
In the case of `O=C1CCCC1`, the outcome [1] is reported as “inactive”, the outcome [2] is reported as “inactive” and the outcome [3] is reported as “inactive”. The outcome [14] was “inactive”, the outcome [5] was “inactive” and the outcome [17] was “inactive”. The outcome [12] was “inactive”, the outcome [6] was “inactive” and the outcome [13] was “inactive”. The outcome [9] was “inactive”, the outcome [11] was “inactive” and the outcome [15] was “inactive”. For the same compound, the outcome [10] was “inactive”.
For `CCCOCCOCCOCCO`, the outcome [1] was “inactive”, the outcome [2] was “inactive” and the outcome [3] was “inactive”. For the same compound, the outcome [14] was “inactive”, the outcome [5] was “inactive” and the outcome [17] was “inactive”. For the same compound, the outcome [18] was “inactive”, the outcome [7] was “inactive” and the outcome [13] was “inactive”. For the same compound, the outcome [15] was “inactive” and the outcome [10] was “inactive”.
In the case of `[Cl][Nd]([Cl])[Cl]`, the outcome [1] is reported as “inactive”, the outcome [2] is reported as “inactive” and the outcome [3] is reported as “inactive”. For the same compound, the outcome [14] was “inactive”, the outcome [5] was “inactive” and the outcome [17] was “inactive”. For the same compound, the outcome [13] was “inactive”, the outcome [16] was “inactive” and the outcome [9] was “inactive”. The outcome [11] was “inactive”, the outcome [15] was “inactive” and the outcome [10] was “inactive”.
For `C=CC(=O)OCC(Br)CBr` (configuration not stated), the outcome [1] was “inactive”, the AC50 [2] was 0.39 µM (active) and the AC50 [3] was 26.3 µM (active). The AC50 [4] was 100 µM (active), the outcome [5] was “inactive” and the outcome [6] was “inactive”. For the same compound, the outcome [19] was “inactive”, the outcome [9] was “inactive” and the outcome [11] was “inactive”. The outcome [15] was “inactive” and the outcome [10] was “inactive”.
